The values below come from PubChem BioAssay (EPA / NIEHS).

The structures appear in SMILES notation. Several values for one entry are separate records, joined by “and”; a condition that tells them apart may be missing. Identical values can stand only once. Activity calls are given as the source filed them. The calls were made as follows: active = hit-call score of the fitted dose curve at least 0.9, where 1 is the maximum; inactive = score below 0.9.

As a reminder, the AC50 is the concentration giving half of the maximal activity seen.

Read-out in the assay: CD40, CD40 (gene 958)
As to the kind of experiment: BSK_LPS_CD40: BioMAP Diversity Plus: LPS Assay for CD40 Biomarker Activity (AID 2283076). The following applies: primary human HUVEC with PBMC; actives raise or lower the signal. The method, then:
BSK_LPS is a cell-based, multiplexed-readout assay that uses umbilical vein endothelium and peripheral blood mononuclear cells, a human vascular primary cell co-culture, with measurements taken at 24 hours after chemical dosing in a 96-well plate.BSK_LPS_CD40 is an assay component measured in the BSK_LPS assay. It measures CD40 antibody related to regulation of gene expression using ELISA technology.Data from the assay component BSK_LPS_CD40 was analyzed into 1 assay endpoint. This assay endpoint, BSK_LPS_CD40, was analyzed with bidirectional fitting relative to DMSO as the negative control and baseline of activity. Using a type of binding reporter, gain or loss-of-signal activity can be used to understand changes in the signaling as they relate to the gene CD40. Furthermore, this assay endpoint can be referred to as a primary readout, because this assay has produced multiple assay endpoints where this one serves a signaling function. To generalize the intended target to other relatable targets, this assay endpoint is annotated to the cytokine intended target family, where the subfamily is inflammatory factor.
The levels of cell surface (or secreted, indicated by the prefix "s") biomarker endpoints were measured by ELISA. Overt cytotoxicity to cells in confluent adherent cultures (all systems other than the BT system) was assessed by measuring total protein levels using sulforhodamine B (SRB) staining in parallel cultures at the time of biomarker measurements, indicated as SRB endpoints. For proliferation assays for adherent cell types, individual cell types are cultured at sub-confluence and relative cell numbers quantified by SRB staining at time points optimized for each system (48 h: 3C and CASM3C systems; 72 h: BT and HDF3CGF systems; 96 h: SAg system). SRB was performed by staining cells with 0.1% SRB after fixation with 10% TCA and reading wells at 560 nm.Viability and proliferation of PBMC (T cells) was quantified by Alamar Blue reduction for the SAg and BT systems. For PBMC viability (referred to as PBMC Cytotoxicity within the assay endpoint names), cells were plated (75,000/well in a 96-well plate) and then chemical samples added for 1 h before addition of activators, SEB and TSST-1 (20 ng/mL final concentration each). Cells were incubated for 90 h. Then, Alamar Blue (20 uL/well) (Invitrogen, Cat DAL1100) was added for 6 h, and the plates were read with a fluorescence microplate reader at 546/580 nm (excitation/emission). For PBMC proliferation, cells were plated and activated as above but incubated for only 16 h prior to addition of Alamar Blue. Plates were read after 6 h.
In the case of `CCS(=O)(=O)c1cccnc1S(=O)(=O)NC(=O)Nc1nc(OC)cc(OC)n1`, the result was inactive.

With `CCc1ccc(C(=O)NN(C(=O)c2cc(C)cc(C)c2)C(C)(C)C)cc1`, the result was inactive.

As for `Cc1cc(C)nc(NC(=O)NS(=O)(=O)c2ccccc2C(=O)OC2COC2)n1`, the outcome was inactive.

With `Oc1cc(Cl)ccc1Oc1ccc(Cl)cc1Cl`, the AC50 is 12.3 µM (active) and 9.21 µM (active) and 12.1 µM (active).

Regarding `O=C1c2ccccc2C(=O)N1SC(Cl)(Cl)Cl`, the result was inactive.

For the molecule `CCCN(CCOc1c(Cl)cc(Cl)cc1Cl)C(=O)n1ccnc1`, the AC50 was 20 µM (active).

Consider `CC(C)(C)C(O)/C(=C\c1ccc(Cl)cc1Cl)n1cncn1` (stereo not given), for which the AC50 was 18.4 µM (active).

With `COc1cc(OC)nc(NC(=O)NS(=O)(=O)c2cc(NC=O)ccc2C(=O)N(C)C)n1`, the result was inactive.

In the case of `CCCN(CCC)c1c([N+](=O)[O-])cc(C(F)(F)F)cc1[N+](=O)[O-]`, the AC50 is 20.4 µM (active).

For the molecule `O=[N+]([O-])/N=C1\NCCN1Cc1ccc(Cl)nc1`, the outcome was inactive.

In the case of `COC(=O)c1ccccc1CS(=O)(=O)NC(=O)Nc1nc(OC)cc(OC)n1`, the outcome was inactive.

As for `COP(=O)(OC)OC=C(Cl)Cl`, the AC50 was 27.3 µM (active).

`CN1CSC(=S)N(C)C1`: the result was inactive.

For `Oc1ccc(Cl)cc1Cc1ccccc1`, the AC50 was 21.1 µM (active) [middle of 7 runs].

For the molecule `CCOC1Oc2ccc(OS(C)(=O)=O)cc2C1(C)C` (stereo not given), the result was inactive.

As for `CCN(CC)C(=O)SCc1ccc(Cl)cc1`, the result was inactive.

`CCOc1nc(NC)nc(NC(=O)NS(=O)(=O)c2ccccc2C(=O)OC)n1`: the outcome was inactive.

With `COc1nn(CSP(=S)(OC)OC)c(=O)s1`, the result was inactive.

For the molecule `N#Cc1c(Cl)c(Cl)c(Cl)c(C#N)c1Cl`, the AC50 is 0.148 µM (active).

Consider `O=C(NC(=O)c1c(F)cccc1F)Nc1ccc(OC(F)(F)C(F)OC(F)(F)F)c(Cl)c1` (stereo not given), for which the result was inactive.

In the case of `Clc1ccccc1-c1nnc(-c2ccccc2Cl)nn1`, the result was inactive.

Consider `O=[N+]([O-])c1c(Cl)c(Cl)c(Cl)c(Cl)c1Cl`, for which the AC50 was 17.9 µM (active).

In the case of `O=C(O)COc1ccc(Cl)cc1Cl`, the result was inactive.

As to `N#CN`, the outcome was inactive.

For the molecule `CC1(c2ccc(Oc3ccccc3)cc2)OC(=O)N(Nc2ccccc2)C1=O` (stereo not given), the AC50 is 24.1 µM (active).

Consider `O=C(O)CCCOc1ccc(Cl)cc1Cl`, for which the result was inactive.

Take `[2H]C1([2H])[n+]2ccccc2-c2cccc[n+]2C1([2H])[2H]`: the result was inactive.

`CCC(C)(C)C(=O)OC1=C(c2ccc(Cl)cc2Cl)C(=O)OC12CCCCC2`: the AC50 was 10.5 µM (active).

`COP(=S)(OC)Oc1ccc(SC)c(C)c1`: the result was inactive.

As to `CC(C)OC(=O)Nc1cccc(Cl)c1`, the result was inactive.

Turning to `CNC(=O)Oc1cccc(N=CN(C)C)c1`, the AC50 was 13.5 µM (active).

`C#CCN1C(=O)COc2cc(F)c(N3C(=O)C4=C(CCCC4)C3=O)cc21`: the result was inactive.

With `CCC(C)Nc1c([N+](=O)[O-])cc(C(C)(C)C)cc1[N+](=O)[O-]` (stereo not given), the AC50 is 31.9 µM (active).

`COC(=O)c1ccccc1S(=O)(=O)NC(=O)N(C)c1nc(C)nc(OC)n1`: the outcome was inactive.

As to `CNC(=O)/C=C(\C)OP(=O)(OC)OC`, the outcome was inactive.

With `O=S(=O)(O)C(F)(F)C(F)(F)C(F)(F)C(F)(F)C(F)(F)C(F)(F)C(F)(F)C(F)(F)F`, the result was inactive.

For `O=C(Nc1ccccc1)Nc1cnns1`, the result was inactive.

On to `CCC(C)(NC(=O)c1cc(Cl)c(C)c(Cl)c1)C(=O)CCl` (stereo not given), for which the AC50 is 3.52 µM (active).

In the case of `CNC(=O)CSP(=S)(OC)OC`, the result was inactive.

Turning to `CC(C)N(C(=O)COc1nnc(C(F)(F)F)s1)c1ccc(F)cc1`, the outcome was inactive.
